Survival data for 93 compounds are collected here from PubChem BioAssay AID463173 (ICCB-Longwood Screening Facility, Harvard Medical School, 2010).

Structures are written as SMILES. About 4,300 (8.3%) of roughly 52,000 compounds were called active. Cut-off read from the data, not from the text of the source: active = survival mostly below about 52% (no sharp cut-off); inactive = mostly above about 56%. The full list was thinned out, with actives kept by preference.

The experiment relates to DeltatarO mutant. Put plainly: growth inhibition of S. aureus wild type versus tarO mutant, primary screen, teichoic acid synthesis inhibitors, RN4220, OD600 (AID 463173). The conditions noted are these: OD600, 18 h, active compounds read low, screened at 18.75 µg/mL (by protocol).
`CCc1ccc(NC(=O)C2CCN(S(=O)(=O)c3cccc(-c4noc(C)n4)c3)CC2)cc1`: the survival was 77% (inactive).
For `Cc1cc(Nc2ccc(C(C)C)cc2)nc(-n2nc(C)cc2C)n1`, the survival is 90% (inactive).
Under `CN(C)CCN(Cc1ccccc1)S(=O)(=O)c1ccc2[nH]c(=O)ccc2c1` stands 95% (inactive).
As to `COc1cc(NS(=O)(=O)c2cc3c(cc2C)N(C)CCO3)cc(OC)c1OC`, the survival is 90% (inactive).
Next, `CN(C(=O)c1nn(C)c2c1COc1ccccc1-2)c1cccc(C(F)(F)F)c1`: 81% (inactive); `CCOc1ccc(-n2c(-c3ccc(OC)cc3)cc3c2CC(C)(C)CC3=O)cc1`: 15% (active); `O=C1C2C(C(=O)N1CCO)C1C=CC2C12CC2` (stereo not drawn): 100% (inactive).
In the case of `Cc1ccc(C(C)C)c(OCC(=O)Nc2cccc(NC(=O)c3ccco3)c2)c1`, the survival is 10% (active).
Next, `CCc1ccc(-c2nc3cc(NC(=O)c4cc5ccccc5cc4OC)ccc3o2)cc1`: 11% (active); `Cc1ccc(S(=O)(=O)Nc2nc(C)c(NC(=O)NC3C=NN=C3)s2)cc1`: 90% (inactive).
In the case of `COc1cc(NC(=O)CSc2nc(-c3cccs3)cc(C(F)(F)F)n2)cc(OC)c1OC`, the survival was 49% (inactive).
Take `Cc1ccccc1CNC(=O)c1cnc2sc(N3CCOCC3)nn2c1=O`: the survival was 68% (inactive).
In the case of `Cn1c(C=Nc2ccc(Cl)cc2)nc2ccccc21`, the survival is 83% (inactive).
For `Cc1cc(C)cc(NC(=O)CN(C)S(=O)(=O)c2ccc3c(c2)CCC(=O)N3)c1`, the survival was 90% (inactive).
As to `COc1cc(CN(C(=O)COc2ccc(C)c(C)c2)c2ccccn2)cc(OC)c1OC`, the survival was 71% (inactive).
Turning to `Cc1oc2ccc(O)c(CN3CCN(Cc4ccccc4)CC3)c2c1C(=O)Nc1cccc(Cl)c1C`, the survival is 72% (inactive).
Regarding `COc1ccccc1NC(=O)c1c(NC(=O)Cc2ccccc2)sc2c1CCC(C(C)(C)C)C2` (stereo not drawn), the survival is 126% (inactive).
As for `CCOC(=O)c1ccc(CSc2nnc3cc(C)c4ccccc4n23)cc1`, the survival is 95% (inactive).
Under `Cc1cc(-c2ccc(C)c(S(=O)(=O)NCCc3ccccc3)c2)on1` stands 80% (inactive).
As to `Cc1ccc(C(=O)Nc2ccc(-c3nc4ccccc4s3)c(O)c2)c(C)c1`, the survival is 84% (inactive).
On to `Cc1ccccc1C(=O)OCc1cc(=O)n2nc(-c3cccs3)sc2n1`, for which the survival is 117% (inactive).
Consider `CN(C)c1ccc(NC(=O)Cn2nnc3sc4c(c3c2=O)CCC(C(C)(C)C)C4)cc1` (stereo not drawn), for which the survival is 79% (inactive).
For the compound `COc1ccc(CNC(=O)c2ccc(CSc3nc4ccncc4n3Cc3ccccc3F)cc2)cc1`, the survival was 62% (inactive).
Under `CCN(CC)c1ccc(/C=C2/SC(=O)NC2=O)cc1` stands 34% (active); under `Cn1c(=O)c2c(-c3ccc(Cl)cc3)n(Cc3ccccc3)cc2n(C)c1=O`, 40% (active); under `Nc1ccc(Cc2nc3ccccc3[nH]2)cc1`, 86% (inactive).
Regarding `CCC(C)(C)NC(=O)Cn1c(-c2ccc(C)cc2)noc1=O`, the survival was 86% (inactive).
Turning to `CC(C)(C)Sc1ccc(SC#N)s1`, the survival is 1% (active).
Under `Cc1nnc(N(C)C(=O)CNC(=O)c2ccccc2)s1` stands 75% (inactive); under `CC(C)C(=O)Nc1ccc(N2CCN(C(=O)c3ccccc3)CC2)cc1`, 101% (inactive); under `COc1ccc(OCC(=O)Nc2ccc(O)c(-c3nc4ccccc4s3)c2)cc1`, 43% (active).
In the case of `CCOc1ccc(-c2oc3ccc(C)cc3c(=O)c2O)cc1`, the survival was 91% (inactive).
As for `COc1cccc(CN2C(=O)c3ccccc3Sc3ccc(C(=O)N(C)Cc4ccccc4)cc32)c1`, the survival is 79% (inactive).
Next, `CCc1ccccc1NC(=O)c1cc2nc(-c3ccc(OC)c(OC)c3)cc(C(F)(F)F)n2n1`: 52% (active).
Next, `CSCCC(NS(=O)(=O)c1ccc2c(c1)oc(=O)n2C)C(=O)N1CCN(c2cccc(Cl)c2)CC1` (stereo not drawn): 72% (inactive); `CC1CCN(S(=O)(=O)c2ccc3c(ccc(=O)n3CC(=O)NCc3ccccc3)c2)CC1`: 49% (inactive); `CCn1c2ccccc2c2cc(CN3CCN(Cc4ccc(Cl)cc4)CC3)ccc21`: -1% (active).
Take `COc1ccc(S(=O)(=O)Cc2ccc(C(=O)N3CCN(c4cc(C)ccc4C)CC3)o2)cc1`: the survival was 130% (inactive).
For `Cc1nc2nc(CNC(=O)c3cccc(F)c3)nn2c(C)c1CCC(=O)Nc1cccc(Cl)c1`, the survival is 110% (inactive).
Consider `COc1ccc(CNC(=O)CSCc2cnn(-c3ccccc3)c2-n2cccc2)cc1OC`, for which the survival was 106% (inactive).
Turning to `COc1ccc(C)cc1NC(c1nnc(-c2ccccc2)o1)c1ccc(F)cc1Cl` (stereo not drawn), the survival was -3% (active).
Regarding `COc1ccccc1CNC(=O)CCC1N=C2c3ccccc3N=C(SCC(=O)Nc3ccc(F)cc3)N2C1=O` (stereo not drawn), the survival was 84% (inactive).
On to `CN(C)c1ccc(/C=C/c2nc(-c3ccccc3O)n(-c3ccccc3)n2)cc1`, for which the survival was 42% (active).
Under `Cc1ccc2c(c1)c(=O)c1ccccc1n2CCCC(=O)Nc1cc(Cl)ccc1C` stands 113% (inactive).
Under `COC(=O)c1c(C)sc(-c2c(-c3ccc4c(c3)OCCO4)[nH]c3[nH]c(=O)[nH]c(=O)c23)c1O` stands 50% (inactive); under `O=C(O)c1cc(-c2ccccc2)nn1Cc1ccccc1`, 73% (inactive); under `Cn1cnc(S(=O)(=O)N2CCCC(C(=O)NCc3ccccc3Cl)C2)c1` (stereo not drawn), 99% (inactive).
Turning to `COc1ccc(-c2nc3cc(C(C)C)ccc3o2)cc1NC(=O)c1ccccc1[N+](=O)[O-]`, the survival is 50% (inactive).
Regarding `O=C(CCn1nc(-c2ccccc2)c2ccccc2c1=O)Nc1ccccc1`, the survival is 69% (inactive).
`Cc1nn(-c2ccccc2)c(OC(=O)C(C)(C)C)c1Sc1ccccc1`: the survival was 62% (inactive).
Under `COc1ccc(Cl)cc1NC(=O)CSc1nc(-c2cccs2)cc(C(F)(F)F)n1` stands 35% (active).
`COC(=O)C(C#N)C(c1cccnc1)c1c(C)[nH][nH]c1=O` (stereo not drawn): the survival is 90% (inactive).
Next, `Cc1ccc(C(=O)N(Cc2sccc2C)C2CCS(=O)(=O)C2)cc1` (stereo not drawn): 76% (inactive); `COc1cc(-c2cc3n(C)c(C)c(CCC(=O)NCc4ccccc4)c(=O)n3n2)cc(OC)c1OC`: 92% (inactive); `O=C(Nc1ccc(F)cc1)Nc1csc2c1CCCC2`: 4% (active).
Consider `CCc1ccc2[nH]c(=O)c(C(c3nnnn3C3CCCC3)N(Cc3ccccc3)Cc3ccco3)cc2c1` (stereo not drawn), for which the survival is 104% (inactive).
Consider `Cc1oc(-c2ccccc2F)nc1CSc1nnc(C)n2c1cc1occc12`, for which the survival was 74% (inactive).
Under `CCOC(=O)c1c(C)n(CCNC(C)=O)c2cc(Br)c(OC)cc12` stands 106% (inactive); under `Cc1ccccc1Nc1c(-c2ccc(Cl)cc2)nc2c(C)cccn12`, 69% (inactive).
For the compound `COc1ccc2oc(-c3cccc(F)c3)cc(=O)c2c1`, the survival was 99% (inactive).
Consider `N/C(=N\c1nc2ccccc2o1)NC(=O)/C=C/c1ccco1`, for which the survival is 85% (inactive).
For the compound `Cc1nnsc1C(=O)Oc1ccc(C(C)C)cc1`, the survival is 89% (inactive).
Next, `CCOC(=O)c1cccc(NC(=O)[C@@H](c2ccccc2)N2Cc3ccccc3C2=O)c1`: 58% (inactive).
With `CCCOc1ccc(-c2nc(SCC(=O)c3ccc(Cl)cc3)n[nH]2)cc1`, the survival is 187% (inactive).
For `Cc1cccc(N2CCN(C(=O)CCc3nnc4n(CC(C)C)c(=O)c5ccccc5n34)CC2)c1C`, the survival was 74% (inactive).
In the case of `Cc1ccc(NC(=O)CSc2nc(-c3ccco3)nc3cc(=O)[nH]n23)cc1C`, the survival was 135% (inactive).
`COc1ccc(CCNC(=O)c2ccc3c(c2)sc2nc(-c4ccc(C)cc4)cn23)cc1OC`: the survival is 81% (inactive).
Under `Cc1cccc(N2CCN(C(c3ccccc3)c3nnc(-c4ccccc4F)o3)CC2)c1C` (stereo not drawn) stands 58% (inactive).
In the case of `Cc1ccccc1NC(=O)c1c(NC(=O)c2ccco2)sc2c1CCC(C(C)(C)C)C2` (stereo not drawn), the survival is 74% (inactive).
With `Cc1ccc(OCC(=O)Nc2cccc(C(=O)OCc3cc(=O)n4c(C)csc4n3)c2)cc1`, the survival is 89% (inactive).
In the case of `Cc1cccc(N2CCN(C(=O)c3cc4c(=O)n(C)c5ccccc5c4s3)CC2)c1C`, the survival was 47% (active).
In the case of `CCn1cc(C(=O)NC(C)c2ccccc2)c(=O)c2cc(S(=O)(=O)N3CCc4ccccc4C3)ccc21` (stereo not drawn), the survival is 80% (inactive).
On to `COc1ccccc1OCC(=O)Nc1nc2c(s1)CC(C)CC2` (stereo not drawn), for which the survival was 69% (inactive).
Take `CC(=O)NC1CCN(C(=O)Nc2ccccc2)CC1`: the survival is 91% (inactive).
Under `CCOC(=O)C1CCCN(S(=O)(=O)c2ccc(Cl)cc2)C1` (stereo not drawn) stands 95% (inactive); under `CCOCCc1nn2c(=O)cc(COC(=O)c3ccc(NC(=O)c4ccc(F)cc4)cc3)nc2s1`, 32% (active); under `O=C(c1cccn1-c1nnc(N2CCCCC2)s1)N1CCN(c2ccccc2)CC1`, 0% (active).
`CCOc1ccc(N2CC(c3nc4ccccc4n3CCOc3ccccc3)CC2=O)cc1` (stereo not drawn): the survival is 33% (active).
Consider `CCOc1ccc(C(=O)N2CCc3cc(OC)c(OC)cc3C2COc2ccc3c(C)cc(=O)oc3c2)cc1OCC` (stereo not drawn), for which the survival was 57% (inactive).
Take `Cn1c(=O)nc2n(-c3ccc(Br)cc3)c3cccc(Cl)c3cc-2c1=O`: the survival was 80% (inactive).
As to `CCOc1ccc2oc(=O)cc(CN3CCN(Cc4ccc(F)cc4)CC3)c2c1`, the survival is 83% (inactive).
As for `COc1ccc(Cl)cc1NC(=O)c1cnc(SC)nc1-c1ccccc1`, the survival is 49% (inactive).
`Cc1ccc(Cn2c(CN3CCN(c4cccc(Cl)c4)CC3)nc3c2c(=O)n(C)c(=O)n3C)cc1`: the survival was 107% (inactive).
Consider `CCOc1ccccc1NC(=O)COc1cccc2c(=O)n(CCOC)ccc12`, for which the survival is 70% (inactive).
Under `CCOc1ccc(-n2c(-c3ccc(C)cc3)nc3c(cnn3-c3ccccc3)c2=O)cc1` stands 42% (active); under `CC(Sc1nnc2c(n1)[nH]c1ccccc12)C(=O)NC1CC1` (stereo not drawn), 60% (inactive).
Next, `NC(=O)C1CCN(C(=O)Cn2c(-c3cccs3)cc3ccccc32)CC1`: 73% (inactive); `CCOc1cc(-c2ccc(OC(=O)c3ccc(C)cc3)c(OC)c2)cc(=O)c2c(C)oc(C)c12`: 99% (inactive); `COc1ccc2c(c1)c1c(c(=O)n(Cc3ccccc3)c(=O)n1Cc1cccc(Cl)c1)n2C`: 82% (inactive).
As for `Cc1cc(C)nc(-n2nc(C)c3c2N(C)C(=O)CC3c2ccc(Cl)cc2)n1` (stereo not drawn), the survival was 73% (inactive).
Next, `O=C(COc1ccc(Cl)cc1)Nc1nnc2n1CCS2`: 124% (inactive); `COc1ccc(C(=O)n2cnnc2N)cc1`: 103% (inactive); `CN1CCN(C(=O)c2cnn(-c3cccc(Cl)c3)c2C2CCN(C(=O)OC(C)(C)C)CC2)CC1`: 95% (inactive).
